Results filed as inconclusive are left out. A number with no mark means an inactive call. Calls of active or inactive are those of the source. Calls come from the whole dose curve; as a rule, active = well fitted curve in the direction sought with a large enough effect; inconclusive = small, poorly fitted or top-dose-only effect, or another doubt; inactive = no such curve, though single readings can be large; an effect the other way counts as inactive or inconclusive.
tested on: not listed separately; assay: qHTS for Inhibitors of the Aldehyde Dehydrogenase Family (ALDH1A2, ALDH1A3, ALDH2, ALDH3A1) (AID 2061307); conditions: ALDH inhibition qHTS; series mostly up to 50.3 µM; activity change, negative = inhibition: at the top concentration; note: nearly all actives have a fitted effect of over 50% in size; for Potency: test system not described further here; for activity change, negative = inhibition: % is set by controls: 0 for no effect and ±100 for the full control effect
Potency is the fitted concentration of half-maximal effect.

SMILES	Potency	activity change, negative = inhibition [%]
N#Cc1c(-c2cccc(Cl)c2)no[n+]1[O-]	12.7 µM (active)	–
COc1ccc(C2=Nn3c(nnc3-c3cccc(OC)c3OC)SC2)c(OC)c1	2 µM (active)	–
COc1ccc(C2Nc3ccccc3C(=O)N2CCc2ccccc2)cc1COc1ccc(NC(C)=O)cc1 (stereo not given)	5.65 µM (active)	–
CN(C)CCCNC(=O)c1ccc(-c2cnc3c(O)cccc3c2)cc1	–	9.79
O=C(CN1C(=O)N/C(=C\c2cn(-c3cccc(C(=O)O)c3)cn2)C1=O)Nc1ccccc1Cl	–	1.16
CN1CCN(c2ccc(Nc3nn4c(=O)c5ccccc5nc4s3)cc2)CC1	–	-17.4
COc1ccc(C2Nc3ccccc3C(=O)N2Cc2ccccn2)cc1COc1ccc(NC(C)=O)cc1 (stereo not given)	6.31 µM (active)	–
O=C(c1cccs1)c1nonc1C(=O)c1cccs1	–	-4.23
COc1ccc(C2Nc3ccccc3C(=O)N2Cc2ccco2)cc1COc1ccc(NC(C)=O)cc1 (stereo not given)	–	-5.09
O=S(=O)(c1ccccc1)N1CCN(c2nc(-c3ccc(Br)cc3)cs2)CC1	7.98 µM (active)	–
Cc1cc(-c2nnc3n2CCCCC3)c(C)n1-c1ccc(Cl)c(Cl)c1	–	-0.977
COc1ccc(OCc2cc(C3Nc4ccccc4C(=O)N3Cc3ccccc3)ccc2OC)cc1 (stereo not given)	5.65 µM (active)	–
Cc1ccnc(CC(=S)N2CCN(c3cccc(C(F)(F)F)c3)CC2)c1	10 µM (active)	–
COc1ccc(C2=Nn3c(nnc3-c3cc(OC)ccc3OC)SC2)cc1	20 µM (active)	–
COc1ccc(C2Nc3ccccc3C(=O)N2Cc2ccccc2)cc1COc1ccc(NC(C)=O)cc1 (stereo not given)	3.18 µM (active)	–
CNc1oc(-c2c[nH]c3ccccc23)nc1C#N	11.3 µM (active)	–
N#Cc1nc(Nc2ccc3ccccc3c2)nc(NC2CCCC2)n1	–	-20.3
O=C(O)c1ccc(-n2cccc2/C=C2\SC(=O)N(Cc3ccc(F)cc3)C2=O)cc1	7.98 µM (active)	–
COc1ccc(C2Nc3ccccc3C(=O)N2CCc2ccc(Cl)cc2Cl)cc1COc1ccc(NC(C)=O)cc1 (stereo not given)	3.57 µM (active)	–
Cc1cc(-c2nnc3n2CCCC3)c(C)n1-c1ccccc1	–	-13.9

SMILES	Potency	activity change, negative = inhibition [%]
COc1ccc(C2Nc3ccccc3C(=O)N2Cc2ccc(CNC(=O)CO)cc2)cc1COc1ccc(NC(C)=O)cc1 (stereo not given)	4.49 µM (active)	–
COc1ccc(C2Nc3ccccc3C(=O)N2CCCN(C)C)cc1COc1ccc(NC(C)=O)cc1 (stereo not given)	7.12 µM (active)	–
COc1cc2ncnc(N(C)Cc3csc(C)n3)c2cc1-c1ccc2c(c1)OCO2	–	-4.92
N#Cc1nc(Nc2ccccc2)nc(NC2CCCCC2)n1	0.708 µM (active)	–
O=C(O)C1CCN(c2ncc(-c3ccc4c(c3)OCCCO4)s2)CC1	1.52 µM (active)	–
N#Cc1nc(Nc2ccc(F)cc2)nc(NC2CCCC2)n1	3.16 µM (active)	–
COc1ccc(S(=O)(=O)N2CCN(S(=O)(=O)c3ccc4c(c3)OCCO4)CC2)cc1	–	-25.4
Cc1cc(C)nc(NC(=S)N2CC3CN(c4ncc(C(F)(F)F)cc4Cl)CC3C2)c1 (stereo not given)	–	-12.8
O=[S+]([O-])(Nc1ccc(-c2nc3ccccc3[nH]2)cc1)c1ccc2c(c1)OCO2	–	-21.1
FC(F)Oc1ccc(C2=Nn3c(nnc3-c3ccccc3C(F)(F)F)SC2)cc1OCC1CC1	2.83 µM (active)	–
FC(F)(F)c1ccc(-c2ccc(CNc3nc(-c4ccccc4C(F)(F)F)nc4ccccc34)cc2)cn1	8.91 µM (active)	–
COc1ccc(C2Nc3ccccc3C(=O)N2Cc2ccncc2)cc1COc1ccc(NC(C)=O)cc1 (stereo not given)	3.57 µM (active)	–
O=C(Nc1nc(-c2ccccc2)cs1)c1ccncc1NS(=O)(=O)c1ccc2ccccc2c1	2.51 µM (active)	–
O=C(Nc1nc(-c2ccccc2)cs1)c1ccncc1NS(=O)(=O)c1ccccc1Cl	22.5 µM (active)	–
O=C(Nc1cncc(Cc2ccccc2)c1)c1ccc(-c2cccc([N+](=O)[O-])c2)o1	1.27 µM (active)	–
O=C([C@H](Cc1ccc(O[S+](=O)([O-])c2cccnc2)cc1)N[S+](=O)([O-])c1ccccn1)N1CCN(c2ccccc2)CC1	15.8 µM (active)	–
O=S(=O)(c1ccc2c(c1)OCO2)N1CCN(S(=O)(=O)c2c(F)cccc2F)CC1	–	-5.06
O=C(NCCCCc1ccccc1)C1CCN(c2nc(-c3ccc(Br)cc3)cs2)CC1	3.57 µM (active)	–
CCCCN(C)C(=O)Cn1nc(-c2ccc(Cl)cc2)ccc1=O	–	-13.6
COc1ccc(C2=Nn3c(nnc3-c3ccc(OC)cc3)SC2)cc1	7.98 µM (active)	–

molecular target: Aldehyde dehydrogenase, mitochondrial (Homo sapiens) (UniProt P05091); assay: qHTS for Inhibitors of the Aldehyde Dehydrogenase Family (ALDH2) Primary screen (AID 2061308); conditions: ALDH2 enzyme inhibition qHTS, 1536-well; series mostly up to 56 µM; activity change, negative = inhibition: at the top concentration; note: nearly all actives have a fitted effect of over 55% in size;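 for activity change, negative = inhibition: plate controls were vehicle for no effect and reference inhibitor for full effect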

SMILES	Potency	activity change, negative = inhibition [%]
N#Cc1c(-c2cccc(Cl)c2)no[n+]1[O-]	8.91 µM (active)	–
COc1ccc(C2=Nn3c(nnc3-c3cccc(OC)c3OC)SC2)c(OC)c1	–	2.89
COc1ccc(C2Nc3ccccc3C(=O)N2CCc2ccccc2)cc1COc1ccc(NC(C)=O)cc1 (stereo not given)	–	-17
CN(C)CCCNC(=O)c1ccc(-c2cnc3c(O)cccc3c2)cc1	–	13.6
O=C(CN1C(=O)N/C(=C\c2cn(-c3cccc(C(=O)O)c3)cn2)C1=O)Nc1ccccc1Cl	–	-12.2
CN1CCN(c2ccc(Nc3nn4c(=O)c5ccccc5nc4s3)cc2)CC1	–	-2.42
COc1ccc(C2Nc3ccccc3C(=O)N2Cc2ccccn2)cc1COc1ccc(NC(C)=O)cc1 (stereo not given)	–	-28.8
O=C(c1cccs1)c1nonc1C(=O)c1cccs1	–	-2.98
COc1ccc(C2Nc3ccccc3C(=O)N2Cc2ccco2)cc1COc1ccc(NC(C)=O)cc1 (stereo not given)	–	-0.185
O=S(=O)(c1ccccc1)N1CCN(c2nc(-c3ccc(Br)cc3)cs2)CC1	–	-15
Cc1cc(-c2nnc3n2CCCCC3)c(C)n1-c1ccc(Cl)c(Cl)c1	–	-7.72
COc1ccc(OCc2cc(C3Nc4ccccc4C(=O)N3Cc3ccccc3)ccc2OC)cc1 (stereo not given)	–	3.58
Cc1ccnc(CC(=S)N2CCN(c3cccc(C(F)(F)F)c3)CC2)c1	–	-26.2
COc1ccc(C2=Nn3c(nnc3-c3cc(OC)ccc3OC)SC2)cc1	–	11.2
COc1ccc(C2Nc3ccccc3C(=O)N2Cc2ccccc2)cc1COc1ccc(NC(C)=O)cc1 (stereo not given)	–	0.288
CNc1oc(-c2c[nH]c3ccccc23)nc1C#N	–	-5.23
N#Cc1nc(Nc2ccc3ccccc3c2)nc(NC2CCCC2)n1	–	-6.69
O=C(O)c1ccc(-n2cccc2/C=C2\SC(=O)N(Cc3ccc(F)cc3)C2=O)cc1	–	-17.2
COc1ccc(C2Nc3ccccc3C(=O)N2CCc2ccc(Cl)cc2Cl)cc1COc1ccc(NC(C)=O)cc1 (stereo not given)	–	-5.6
Cc1cc(-c2nnc3n2CCCC3)c(C)n1-c1ccccc1	–	-1.57

SMILES	Potency	activity change, negative = inhibition [%]
COc1ccc(C2Nc3ccccc3C(=O)N2Cc2ccc(CNC(=O)CO)cc2)cc1COc1ccc(NC(C)=O)cc1 (stereo not given)	–	-10.7
COc1ccc(C2Nc3ccccc3C(=O)N2CCCN(C)C)cc1COc1ccc(NC(C)=O)cc1 (stereo not given)	–	-9.32
COc1cc2ncnc(N(C)Cc3csc(C)n3)c2cc1-c1ccc2c(c1)OCO2	–	-9.97
N#Cc1nc(Nc2ccccc2)nc(NC2CCCCC2)n1	–	-10.1
O=C(O)C1CCN(c2ncc(-c3ccc4c(c3)OCCCO4)s2)CC1	–	-21.5
N#Cc1nc(Nc2ccc(F)cc2)nc(NC2CCCC2)n1	–	2.04
COc1ccc(S(=O)(=O)N2CCN(S(=O)(=O)c3ccc4c(c3)OCCO4)CC2)cc1	inactive	–
Cc1cc(C)nc(NC(=S)N2CC3CN(c4ncc(C(F)(F)F)cc4Cl)CC3C2)c1 (stereo not given)	2.51 µM (active)	–
O=[S+]([O-])(Nc1ccc(-c2nc3ccccc3[nH]2)cc1)c1ccc2c(c1)OCO2	–	-17.1
FC(F)Oc1ccc(C2=Nn3c(nnc3-c3ccccc3C(F)(F)F)SC2)cc1OCC1CC1	–	11.7
FC(F)(F)c1ccc(-c2ccc(CNc3nc(-c4ccccc4C(F)(F)F)nc4ccccc34)cc2)cn1	–	-28.7
COc1ccc(C2Nc3ccccc3C(=O)N2Cc2ccncc2)cc1COc1ccc(NC(C)=O)cc1 (stereo not given)	–	-11.2
O=C(Nc1nc(-c2ccccc2)cs1)c1ccncc1NS(=O)(=O)c1ccc2ccccc2c1	–	-9.15
O=C(Nc1nc(-c2ccccc2)cs1)c1ccncc1NS(=O)(=O)c1ccccc1Cl	–	3.41
O=C(Nc1cncc(Cc2ccccc2)c1)c1ccc(-c2cccc([N+](=O)[O-])c2)o1	–	-12.7
O=C([C@H](Cc1ccc(O[S+](=O)([O-])c2cccnc2)cc1)N[S+](=O)([O-])c1ccccn1)N1CCN(c2ccccc2)CC1	–	-8.06
O=S(=O)(c1ccc2c(c1)OCO2)N1CCN(S(=O)(=O)c2c(F)cccc2F)CC1	–	12
O=C(NCCCCc1ccccc1)C1CCN(c2nc(-c3ccc(Br)cc3)cs2)CC1	–	-3.21
CCCCN(C)C(=O)Cn1nc(-c2ccc(Cl)cc2)ccc1=O	–	0.388
COc1ccc(C2=Nn3c(nnc3-c3ccc(OC)cc3)SC2)cc1	–	0.75

Reference: PubChem BioAssay (NCATS)
